Compounds without any hit were thinned out: in the full panel of roughly 83,000, 20% have a hit.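 Testing used 96-well plates and a 48-hour single-concentration exposure. Example: -40 means 40% of the starting cells died.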 Values without a mark were called inactive. Active and inactive are the calls of the source. Rule for the calls: active = growth percent below 10; inactive = the rest.
Key:
Experiment in all cases: NCI-60 one-dose screen, 48 h (100 = growth as untreated, 0 = no growth, -100 = all killed)
SK-MEL-2 melanoma = conditions: 10 µM unless noted
EKVX NSCLC = conditions: 10 µM unless noted
SN12C renal = conditions: 10 µM unless noted
UO-31 renal = conditions: 10 µM unless noted
TK-10 renal = conditions: 10 µM unless noted
ACHN renal = conditions: 10 µM unless noted
CAKI-1 renal = conditions: 10 µM unless noted
A498 renal = conditions: 10 µM unless noted
CCRF-CEM leukemia = conditions: 10 µM unless noted
MOLT-4 leukemia = conditions: 10 µM unless noted
SR leukemia = conditions: 10 µM unless noted
RPMI-8226 leukemia = conditions: 10 µM unless noted
OVCAR-8 ovarian = conditions: 10 µM unless noted
OVCAR-5 ovarian = conditions: 10 µM unless noted
OVCAR-4 ovarian = conditions: 10 µM
SK-OV-3 ovarian = conditions: 10 µM unless noted
IGROV1 ovarian = conditions: 10 µM unless noted
OVCAR-3 ovarian = conditions: 10 µM unless noted
HS 578T breast = conditions: 10 µM unless noted
NCI/ADR-RES ovarian = conditions: 10 µM unless noted

| SMILES | growth (SK-MEL-2 melanoma) | growth (EKVX NSCLC) [%] | growth (SN12C renal) [%] | growth (UO-31 renal) | growth (TK-10 renal) [%] | growth (ACHN renal) [%] | growth (CAKI-1 renal) | growth (A498 renal) | growth (CCRF-CEM leukemia) | growth (MOLT-4 leukemia) | growth (SR leukemia) | growth (RPMI-8226 leukemia) [%] | growth (OVCAR-8 ovarian) [%] | growth (OVCAR-5 ovarian) [%] | growth (OVCAR-4 ovarian) [%] | growth (SK-OV-3 ovarian) [%] | growth (IGROV1 ovarian) [%] | growth (OVCAR-3 ovarian) | growth (HS 578T breast) | growth (NCI/ADR-RES ovarian) |
| --- | --- | --- | --- | --- | --- | --- | --- | --- | --- | --- | --- | --- | --- | --- | --- | --- | --- | --- | --- | --- |
| CCCCCCNC(=O)Nc1ncnc2c1ncn2-c1ccccc1 | 91.3% | 92.2 | 97.3 | 58.4% | 94 | 90.7 | 85.8% | 83.1% | 103% | 102% | 99.5% | 91.4 | 91.3 | 88.9 | 85.3 | 87.5 | 88.1 | 111% | 97.6% | 91.1% |
| CCN=Cc1c(O)c(O)c(C(C)C)c2cc(C)c(-c3c(C)cc4c(C(C)C)c(O)c(O)c(C=NCC)c4c3O)c(O)c12 | 51.4% | 30.5 | 54.9 | 39.2% | 43.5 | 24.4 | 73.3% | 69.5% | 20.1% | 32.8% | 27% | 34.8 | 39.2 | 63.4 | 31.7 | 63.4 | 46.8 | 32.5% | 57.8% | 47.9% |
| OC(c1ccc(Cl)cc1)(c1ccc(Cl)cc1)C(O)(c1ccc(Cl)cc1)c1ccc(Cl)cc1 | 68.4% | 49 | 29.8 | 25.7% | 29.1 | 61.8 | 46.8% | 64.4% | 32.8% | 22.7% | 25.9% | 30.8 | 56.8 | 71.7 | 44.8 | 35.9 | 19.6 | 40.7% | 68.6% | 48.5% |
| CCOC(=O)COc1c(C)cc(SSc2cc(C)c(OCC(=O)OCC)c(C)c2)cc1C | 100% | 107 | 102 | 82.4% | 87.5 | 107 | 106% | 99.8% | 82.5% | 82.5% | 90.9% | 90.6 | 102 | 128 | 93.1 | 106 | 96.5 | 107% | 122% | 110% |
| CCn1cc(-c2ccnc(NCCNS(=O)(=O)c3cccc4ccccc34)c2)c(-c2cccc(O)c2)n1 | 111% | 96.9 | 96.7 | 90.3% | 114 | 100 | 102% | 91.5% | 95% | 93.1% | 74.9% | 74 | 101 | 123 | 99.9 | 106 | 91.5 | 100% | 95.3% | 102% |
| O=S(=O)(NCCNc1nccc(-c2c(-c3cccc(F)c3)nc3occn23)n1)c1ccc(C(F)(F)F)cc1 | 92.2% | 84.2 | 84.8 | 57.1% | 97.5 | 87.7 | 68.9% | 78% | 84% | 52.9% | 88.3% | 75.5 | 87.5 | 102 | 87.6 | 79.5 | 77 | 99.1% | 74.3% | 95.5% |
| CC1Cc2c(ncnc2-n2cnc3ccccc32)N(C)c2ccccc21 (stereo not given) | -6.66% (active) | 48.6 | 35.5 | 46.4% | 50 | 55.7 | 33.6% | -2.09% (active) | 13% | 23.2% | 15.2% | 26.2 | 44.1 | 95.2 | 65.2 | 17.2 | 62.5 | 14.7% | 36.6% | 9.36% (active) |
| O=[N+]([O-])c1cc(CCl)ccc1OCCBr | 106% | 104 | 99.7 | 80.8% | 101 | 107 | 92% | 91.9% | 86.6% | 109% | 102% | 93.5 | 101 | 108 | 97 | 102 | 107 | 105% | 108% | 110% |
| O=C(O)c1cn(C2CC2)c2cc(N3CCN(Cc4c(O)ccc5ccccc45)CC3)c(F)cc2c1=O | 73.8% | 60.4 | 30.3 | 40.1% | 61.4 | 53.9 | 4.12% (active) | -16.6% (active) | 67.7% | 31.6% | 1.76% (active) | 73.5 | 16.8 | 40.8 | 18.2 | 48.4 | 32.1 | -44.1% (active) | -6.63% (active) | 45.4% |
| CCC(C)[C@H](NC(=O)NC(=O)NC(=O)CI)C(=O)OC (stereo not given in full) | 86.1% | 102 | 89.3 | -21.3% (active) | 91.8 | 57.3 | -59.6% (active) | 89.1% | -46.2% (active) | -16.7% (active) | -40.7% (active) | 61.9 | 88.1 | 94.3 | 63.6 | 88.4 | 80.7 | -39.5% (active) | 84.9% | 98.4% |
| COc1cc(NCc2ccccc2O)c2ncccc2c1 | 142% | 82 | 106 | 75.8% | 150 | 97.2 | 8.76% (active) | 72% | 91.5% | 88.3% | 82.4% | 46.9 | 102 | 69.6 | 82.3 | 107 | 90.4 | 97.2% | 149% | 71.9% |
| Nc1nc(Cl)c2ncn(Cc3cc4c(cc3I)OCO4)c2n1 | 57.1% | 95.8 | 33 | 34.7% | 23.6 | 56.7 | 47.5% | 61.8% | 26.3% | 52.6% | 9.76% (active) | 34.8 | 60.7 | 72.8 | 79.7 | 58.7 | 83.2 | 41.9% | 81.2% | 58% |
| C=CCCCCCCCCC(=O)OC(C)C | 101% | 101 | 105 | 88.9% | 101 | 107 | 107% | 91.4% | 2.8% (active) | 95.2% | 89% | 99.7 | 104 | 99.2 | 112 | 102 | 109 | 105% | 93.9% | 102% |
| Cc1cc[n+](CCCCCCCCCC[n+]2ccc(C)cc2)cc1 | 98.4% | 95.4 | 63.5 | 99.8% | 82.7 | 105 | 96.6% | 85% | 99.1% | 83.5% | 98.9% | 102 | 99 | 97.9 | 99.4 | 97.8 | 112 | 99.4% | 102% | 94.3% |
